Laboratory results published in PubChem BioAssay (EPA / NIEHS).
Active and inactive are the calls of the source. How the source made its calls: active means hit-call score of the fitted dose curve at least 0.9, where 1 is the maximum; inactive means score below 0.9.

test: ATG_M_61_CIS: Attagene CIS-FACTORIAL HepG2 Assay for M61 Transcription Factor (Internal Marker) (AID 2282937); settings: HepG2 Attagene CIS-FACTORIAL M61 internal marker reporter; actives raise or lower the signal
Method: ATG_CIS is a cell-based, multiplexed-readout assay that uses HepG2, a human liver cell line, with measurements taken at 24 hours after chemical dosing in a 24-well plate.ATG_M_61_CIS is one of 52 assay component(s) measured or calculated from the ATG_CIS assay. It is designed to make measurements of mRNA induction, a form of inducible reporter, as detected with fluorescence intensity signals by Reverse transcription polymerase chain reaction (RT-PCR) and Capillary electrophoresis technology.Data from the assay component ATG_M_61_CIS was analyzed into 1 assay endpoint. This assay endpoint, ATG_M_61_CIS, was analyzed with bidirectional fitting relative to DMSO as the negative control and baseline of activity. Using a type of inducible reporter, measures of mRNA for gain or loss-of-signal activity can be used to understand the background control at the transcription factor-level as they relate to the gene . Furthermore, this assay endpoint can be referred to as a secondary readout, because this assay has produced multiple assay endpoints where this one serves a background control function. To generalize the intended target to other relatable targets, this assay endpoint is annotated to the background measurement intended target family, where the subfamily is internal marker.
Human liver HepG2 cells are transiently transfected with multiple reporter transcription units (MRTUs) in 6-well plates using FuGene 6 reagent (Roche; 3 ml FuGene/1 mg DNA). The MRTU constructs are regulated by a cis-regulating element (promoter). […] A major difference between the CIS and TRANS system is that in CIS activities of endogenous TFs are measured, whereas the TRANS assay evaluates changes in activities of exogenous, chimeric NR-Gal4 proteins. […] At the end of 24 hour incubation, total RNA was isolated using TriZol reagent (Invitrogen). The isolated RNA is then reverse-transcribed using oligo(dT) primer and Mo-MLV reverse transcriptase (Invitrogen) with DNAse I (Ambion) treatment for 30 min. The one-tenth of the produced cDNA was amplified by PCR using Taq DNA polymerase (Invitrogen) and two reporter sequence-specific primers. The PCR products were fluorescently labeled by primer extension with 6-arboxyfluorescein (6-FAM) 5'-labeled reporter sequence-specific primer (2 min at 95 C, 20 s at 68 C and 10 min at 72 C) and these products were digested with 5U of HpaI (New England Biolabs) for 2h at 37 C. The fragments were purified using Qiaquick PCR columns (Qiagen), analyzed on an ABI 3130xL genetic analyzer (Applied Biosystems) with peak positions identified by using a set of X-rhodamine (ROX)-labeled MapMarker1000 molecular weight standards (BioVentures). The raw capillary electrophoresis data was processed using Attagraph software (Attagene).

outcome, inactive:
CC(=O)OCCC1CCCCC1, CC1(C)[C@H]2CC[C@]1(C)C(=O)C2, C=C[Si](C)(C)O[Si](C)(C)C=C, Nc1ccc(-c2ccc(F)cc2)cc1, CC(=O)Nc1ccc2c(c1)Cc1cc(NC(C)=O)ccc1-2, O=C1CCCCCCCCCCCCCCCO1, CC(C)C1=CC2=CC[C@@H]3[C@](C)(CCC[C@@]3(C)C(=O)O)[C@H]2CC1, O=C(c1ccccc1)c1ccc(O)c(O)c1O, CC(=O)OC(C)C, C=CCCCCCCCCC(=O)OCCCC, CCCCCCOC(=O)C(C)CC (stereo not given), O=[N+]([O-])c1ccc(CO)cc1, CNC(=S)NN, C=C(C)c1cccc(C(C)(C)N=C=O)c1, c1ccc2c(c1)ccc1ncccc12, CCCCCC/C=C\CCCCCCCC(=O)O, CC(=O)C=CC1C(C)=CCC(C)C1(C)C (stereo not given), O=C1C=CC(=O)O1, CC(=O)c1ccc2c(c1)CCCC2, Cc1oncc1C(=O)Nc1ccc(C(F)(F)F)cc1, C#CC1(O)CC[C@H]2[C@@H]3CCC4=CCCC[C@@H]4[C@H]3CC[C@@]21C (stereo not given in full), CCCCC(CC)CCC(CC(C)C)OS(=O)(=O)O (stereo not given), N#CCc1ccc(Cl)cc1Cl, O=c1c2ccccc2nnn1CCl, Cc1cc(C)c(C)c(C)c1, CCC(C)(C)C1CCCCC1OC(C)=O (stereo not given), CCCCCCCCCCCCCCCC[n+]1ccccc1, C=CC(=O)OCCOC1C2CCC1C1CC=CC12 (stereo not given), c1ccc(-c2ccccn2)nc1, CCCCCC/C=C/C=O, C(=CC=Nc1ccccc1)C=CNc1ccccc1, CC(C)(C)c1n[nH]c(=O)n(N)c1=O, CC(C)CCCC(C)CC=O (stereo not given), CCN(CC#N)c1cccc(C)c1, CCOC(=O)Cc1cccc2ccccc12, C=C[C@](C)(O)CC[C@@H]1[C@@]2(C)CCCC(C)(C)[C@@H]2CC[C@@]1(C)O, CN(C)c1ccc(C(=N)c2ccc(N(C)C)cc2)cc1, O=c1cc(-c2ccccc2)oc2ccccc12, Nc1cccc(C(F)(F)F)c1, CCC(Cc1ccccc1)(C(=O)c1ccc(N2CCOCC2)cc1)N(C)C (stereo not given)
